Assay results from article PMC5540273 (PLoS ONE, 2017).

What was measured:
Conditions in all cases: concentration: 1 μM, replicates: in singlicate; n = 1
ZAK = system: ZAK
ZAP70 = system: ZAP70
p38-alpha = system: T1, p38-alpha
T1 construct: gene MAPK14

p38-beta = system: T2, p38-beta
T2 construct: gene MAPK11

p38-delta = system: p38-delta
p38-gamma = system: T3, p38-gamma
T3 construct: gene MAPK12
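Also: KINOMEscan kinase panel screen.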

SMILES | %Inh (ZAK) [%] | %Inh (ZAP70) [%] | %Inh (p38-alpha) [%] | %Inh (p38-beta) [%] | %Inh (p38-delta) [%] | %Inh (p38-gamma) [%]
CC(C)(C)c1ccc2nccc(Nc3cccc(O)c3)c2c1 [GW856795] | 0 | 42 | 0 | 0 | 12 | 18
Cc1ccc(C(=O)N2CC[C@@H](O)C2)cc1-n1c(C)cc(OCc2ccc(F)cc2F)c(Br)c1=O | 0 | 0 | 100 | 95.4 | 7 | 5
CN(c1ccc(NC(=O)Nc2cc(C(F)(F)F)ccc2F)cc1)c1ccnc(Nc2ccc(S(N)(=O)=O)cc2)n1 [GW809893] | 94.8 | 27 | 9 | 88 | 91.7 | 85
COc1cc2c(cc1OCCN1CCNCC1)ncc1c3ccc(C#N)cc3[nH]c21 | 8 | 28 | 9 | 3 | 0 | 30
Cl.c1ccc(-c2ccc3c(Nc4ccc5[nH]ccc5c4)ccnc3c2)nc1 [GW440138] | 0 | 49 | 20 | 0 | 41 | 0
COc1cccc(-c2ccc3c(NC(=O)C4CC4)n[nH]c3n2)c1 [SB-710903] | 0 | 48 | 23 | 0 | 40 | 0
Nc1ncc(-c2cccnc2)c2scc(-c3ccc4c(c3)CCN4C(=O)Cc3ccccc3)c12 [GSK683281] | 9 | 0 | 4 | 0 | 71 | 0
CC(=O)N1CCN(c2ccc(Nc3nccc(-c4sc(C(C)C)nc4-c4cccc(NS(=O)(=O)c5cccc(Cl)c5)c4)n3)cn2)CC1 [GSK1660437] | 96.7 | 0 | 32 | 0 | 0 | 11
Cl.Cl.NCC(NCc1ccc(-c2ccnc3[nH]ccc23)s1)c1ccccc1 (stereo not drawn) [GSK1321565] | 15 | 0 | 27 | 0 | 3 | 0
Cc1cccc(NC(=O)Nc2ccc(Oc3ncnc4ccn(C)c34)cc2)c1 | 0 | 0 | 0 | 0 | 0 | 0
Cc1cccc(Nc2nc(N[C@H]3CCNC3)ncc2C(N)=O)c1.Cl [GSK2197149] | 0 | 0 | 0 | 0 | 19 | 0
CNC(=O)c1ccccc1Nc1nc(Nc2ccc(N3CCOCC3)cc2)ncc1Cl.Cl [GSK1576028] | 13 | 6 | 8 | 2 | 0 | 13
CCCCc1nn2ncccc2c1-c1ccnc(Nc2ccc(N3CCN(C)CC3)cc2)n1 [GW684941] | 51 | 0 | 94.2 | 43 | 21 | 0
O=C(Nc1cccc(-c2nn3ncccc3c2-c2ccnc(Nc3ccccc3)n2)c1)c1c(F)cccc1F [GSK198271] | 96.6 | 0 | 99.3 | 99.2 | 77 | 0
COc1ccc(Nc2nccc(N3CCC(NC(=O)Nc4cccc(OC)c4)C3)n2)cc1 (stereo not drawn) [GSK1379742] | 2 | 3 | 1 | 0 | 29 | 0
Cc1ccc(S(=O)(=O)Nc2ccc(Nc3nccc(Nc4cccc5[nH]ncc45)n3)cc2)cc1 [GSK581271] | 13 | 0 | 0 | 0 | 46 | 0
C[C@@H](Oc1cc(-n2cnc3cc(-c4ccnc(NCCS(C)(=O)=O)c4)ccc32)sc1C(N)=O)c1ccccc1Cl [GSK907232] | 27 | 0 | 0 | 14 | 29 | 0
O=C(Nc1cccc(-c2nn3ccccc3c2-c2ccnc(Nc3cccc(C(F)(F)F)c3)n2)c1)c1c(F)cccc1F [GSK292658] | 80 | 0 | 17 | 32 | 24 | 0
CN1CCN(CCCNc2nccc(-c3c(-c4ccc(F)cc4)nn4cc(C(F)(F)F)ccc34)n2)CC1 [GW621581] | 17 | 0 | 99.8 | 39 | 12 | 18

SMILES | %Inh (ZAK) [%] | %Inh (ZAP70) [%] | %Inh (p38-alpha) [%] | %Inh (p38-beta) [%] | %Inh (p38-delta) [%] | %Inh (p38-gamma) [%]
Cc1ccc(C)c(NC(=O)NC2CCN(c3ccnc(Nc4ccc(F)cc4)n3)C2)c1 (stereo not drawn) [GSK1379720] | 15 | 0 | 11 | 0 | 45 | 16
O=c1[nH]cc(-c2ccc(N3CCOCC3)cc2)c2sc(-c3cn[nH]c3)cc12 [GSK2276055] | 69 | 0 | 8 | 0 | 41 | 36
COc1cc(Nc2nccc(N3CCC(NC(=O)Nc4cccc(C(C)=O)c4)C3)n2)cc(OC)c1OC (stereo not drawn) [GSK1379753] | 0 | 12 | 0 | 0 | 41 | 0
COc1cc(Nc2nccc(-c3c(-c4cccc(NC(=O)c5c(F)cccc5F)c4)nn4ccccc34)n2)cc(OC)c1OC [GSK323521] | 0 | 0 | 0 | 7 | 43 | 42
c1ccc(-c2n[nH]cc2Nc2ccnc3ccccc23)nc1 [GW694077] | 0 | 0 | 2 | 0 | 0 | 0
NCCCC(NC(=O)c1cc(Br)c(-c2ccnc3[nH]ccc23)s1)c1ccccc1.O=C(O)C(F)(F)F.O=C(O)C(F)(F)F (stereo not drawn) [GSK1287544] | 59 | 0 | 0 | 0 | 0 | 10
O=C(NC1CCN(c2ccnc(Nc3ccc(F)cc3)n2)C1)c1cc2ccccc2s1 (stereo not drawn) [GSK1379716] | 20 | 0 | 7 | 0 | 45 | 67
Clc1ccc(-c2nn3ncccc3c2-c2ccnc(Nc3ccc4c(c3)OCCO4)n2)cc1 [GW829116] | 9 | 0 | 99.7 | 83 | 13 | 0
CSc1cccc2c(-c3ccncn3)c(-c3ccc(F)cc3)nn12 [GW514786] | 0 | 8 | 98 | 29 | 38 | 2
COC(=O)Nc1nc2cc(Oc3ccc(NC(=O)Nc4cc(C(F)(F)F)ccc4F)cn3)ccc2[nH]1.Cl.Cl [GW681170] | 92 | 0 | 70 | 34 | 75 | 42
FC(F)(F)c1ccc(/C=C/c2cncnc2Nc2ccc3[nH]c(Cc4ccccc4)nc3c2)cc1 [GW709199] | 0 | 9 | 0 | 3 | 0 | 35
Cn1cc(-c2ccc3c(c2)CCN3C(=O)Cc2cccc(Cl)c2)c2c(N)ncnc21 [GSK2606590] | 0 | 0 | 0 | 0 | 57 | 29
Cl.c1ccc(-c2ccc3c(Nc4ccc5[nH]ncc5c4)ccnc3c2)nc1 [GW440137] | 71 | 24 | 8 | 0 | 38 | 14
C[C@@H]1CC[C@@H](C(=O)Nc2ccccc2)CN1c1cc(-c2ccc3c(N)n[nH]c3c2)nc(N)n1 [GSK2286062] | 0 | 0 | 28 | 0 | 13 | 46
Nc1n[nH]c2cnc(-c3ccccc3)cc12 [SB-642124] | 16 | 0 | 0 | 0 | 28 | 0
Cl.NC(=O)c1cccc(Nc2nccc(Nc3ccc(Oc4c(Cl)cccc4Cl)c(Cl)c3)n2)c1 [GW659009] | 10 | 0 | 0 | 100 | 0 | 0
O=C(Nc1cccc(Oc2ccc3nc(NC(=O)C4CC4)cn3n2)c1)c1ccccc1C(F)(F)F | 25 | 0 | 9 | 15 | 17 | 42
c1ccc(Oc2ccc(Nc3ccnc4cc(-c5ccc(CNCCN6CCOCC6)o5)ccc34)cc2)nc1 [GW567145] | 77 | 0 | 20 | 0 | 0 | 0
